G9a block: blocks human histone lysine methyltransferase G9a; G9a H3K9 monomethylation, AlphaScreen, 2 h; AID 504332; Potency, µM (titrated, usually from 102 µM), for the others: top-dose activity, negative = inhibition, most hits filed as inhibitors; 8.8% of 350,000 active; Q96KQ7; further: on the % scale 0 is the no-effect control and ±100 the full control effect; nearly all actives have a fitted effect of over 75% in size
Target sequence (Q96KQ7 913-1193 limits assumed): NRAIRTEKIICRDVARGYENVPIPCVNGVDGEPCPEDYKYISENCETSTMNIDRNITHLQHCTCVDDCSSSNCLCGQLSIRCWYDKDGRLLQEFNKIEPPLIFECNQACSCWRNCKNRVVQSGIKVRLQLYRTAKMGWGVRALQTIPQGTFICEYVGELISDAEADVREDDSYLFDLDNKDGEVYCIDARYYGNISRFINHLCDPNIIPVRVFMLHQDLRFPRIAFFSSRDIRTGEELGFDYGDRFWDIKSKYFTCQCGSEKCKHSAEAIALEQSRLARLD
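Readings reflect AlphaScreen signal from monomethyl-H3K9 antibody detection. HMT at 20 nM; substrate b-H3K9 500 nM; cofactor SAM 20 uM; 2 h RT reaction; compounds tested as titrations in qHTS with 15 min preincubation.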
BAZ2B block: blocks human BAZ2B. 4.4% of 360,000 active. Q9UIF8. Potency, µM (top dose mostly 114 µM), without a hit: top-dose activity change, negative = inhibition, usual class: inhibitors. AID 504333. AlphaScreen BAZ2B-H3K14Ac peptide displacement; further: on the % scale 0 is the no-effect control and ±100 the full control effect; nearly all actives have a fitted effect of over 60% in size
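Inhibition is scored as reduced AlphaScreen emission. The BAZ2B/b-H3(5-23)K14Ac complex (50 nM each) in PBS pH 7.4, 0.01% Tween-20 meets compound (up to 110 uM) for 30 min at RT before bead addition.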
Sfp inh: Sfp phosphopantetheinyl transferase inhibition; Q9F4F7; Biochemical Sfp PPTase activity, qHTS; Potency, µM, inactives show largest response in the series, negative = inhibition, hits mostly inhibitors; 3.5% of 310,000 active; AID 1490;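 further: the enzyme is Sfp with the accession as filed and its product quenches rhodamine fluorescence; 0% = enzyme reaction without inhibitor and -100% = no enzyme wells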
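Fluorescence-quenching assay with 15 nM Sfp, 5 uM rhodamine-CoA and 12.5 uM BHQ-2-labelled ybbR peptide in pH 7.6 Hepes/MgCl2 buffer. Enzyme was pre-incubated with compound for 15 min at room temperature. Rate was taken from the 30-min fluorescence change (525/598 nm).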
HP1b chromo inh: blocks HP1-beta chromodomain binding to methylated histone tails. AlphaScreen HP1-beta / biotin-H3K9me3 peptide binding. Potency, µM (highest dose often 114 µM), inactives show at the highest dose activity change, negative = inhibition, usual class: inhibitors. 0.56% of 390,000 active; further: nearly all actives have a fitted effect of over 70% in size
Target sequence (P83916 whole entry, looked up): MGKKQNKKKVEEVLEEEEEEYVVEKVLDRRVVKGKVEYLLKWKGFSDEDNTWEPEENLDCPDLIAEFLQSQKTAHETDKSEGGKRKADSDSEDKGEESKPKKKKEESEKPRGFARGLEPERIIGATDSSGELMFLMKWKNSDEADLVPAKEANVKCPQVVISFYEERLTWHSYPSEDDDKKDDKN
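HP1-beta protein (50 nM final) preincubated 30 min at room temperature with biotinylated H3(1-18)K9me3 peptide (50 nM) in PBS pH 7.4, 0.01% Tween-20, then compound added for 30 min. AlphaScreen streptavidin donor/nickel chelate acceptor beads (10 ug/mL final), 30 min dark, luminescence read.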
JMJD2A Tudor: JMJD2A Tudor domain (human) inhibition; O75164; AlphaScreen JMJD2A-Tudor / H3K4me3 peptide binding; Potency, µM (series often up to 114 µM), for inactives: top-dose activity change, negative = inhibition, most hits filed as inhibitors; 4.4% of 390,000 active; further: on the % scale 0 is the no-effect control and ±100 the full control effect; nearly all actives have a fitted effect of over 50% in size
12-LOX inh: blocks human arachidonate 12S-lipoxygenase. 1.1% of 580,000 active. AID 1671190. Potency, µM (series often up to 108 µM), without a hit: at the highest dose activity change, negative = inhibition, most hits filed as inhibitors. purified 12hLO, xylenol orange hydroperoxide absorbance. P18054; further: on the % scale 0 is the no-effect control and ±100 the full control effect
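Purified human 12hLO at 150 nM in 25 mM Hepes, 0.01% Triton X-100, pH 7.0, preincubated 15 min at room temperature with compound. Reaction started with 40 uM arachidonic acid, 30 min at room temperature. Hydroperoxide measured by Fe-xylenol orange, 573/405 nm absorbance ratio.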
* = called active by the depositor; ? = inconclusive; . = no result given; [ ] = remark or other dose. An excerpt weighted towards active compounds, which were near 8.7% of everything screened. The call rests on the fitted dose curve; in most records, active means well fitted curve in the direction sought with a large enough effect; inconclusive means small, poorly fitted or top-dose-only effect, or another doubt; inactive means no such curve, though single readings can be large; an effect the other way counts as inactive or inconclusive. Potency means the concentration at half of the fitted maximal effect.

SMILES | G9a block | BAZ2B block | Sfp inh | HP1b chromo inh | JMJD2A Tudor | 12-LOX inh
Cc1cc2nc(-c3cccc(NC(=O)c4cccnc4)c3C)oc2cc1C | . | . | . | . | . | 1.0%
NC(=O)C1CCN(c2cc(-c3noc([C@@H]4CCCN4Cc4ccc(Cl)cc4)n3)ccn2)CC1 | . | . | . | . | . | -7.5%
O=C(Cc1ccc(F)cc1)Nc1ccc(F)c([N+](=O)[O-])c1 | -1.4% | -7.6% | 11.0% | 17.2% | -3.8% | 0.0%
CC(=O)Nc1ccc(NC(=O)CSc2ccc(-c3ccco3)nn2)cc1 | 28.2µM* | ? | 44.7µM* | 5.8% | ? | -3.7%
Cc1ccc(/C=N/n2c(-c3ccncc3)n[nH]c2=S)cc1 | 1.41µM* | -32.5% | ? | 6.7% | 2.24µM* | ?
Cc1cc(N2C(=O)C(O)=C(C(=O)c3cc4ccccc4o3)C2c2cccs2)no1 (centres undefined) | 35.5µM* | ? | -1.4% | -2.0%[57 µM] | ? | ?
COc1ncccc1-c1cnc2[nH]cc(CC(=O)Nc3ccn(C)n3)c2c1 | . | . | . | . | . | 20.4%[176 µM]
COc1ccc(NC(=S)NNS(=O)(=O)c2ccc3ccccc3c2)c(OC)c1 | . | ? | 6.6% | ? | 25.1µM* | ?
CC(=O)Nc1ccc(S(=O)(=O)N[C@H]2CO[C@H]3[C@@H]2OC[C@@H]3n2nnnc2Oc2cccc(N3CCOCC3)c2)cc1 | . | . | . | . | . | -34.6%
O=C(N/N=C/c1ccccc1)c1cc[n+]([O-])cc1 | 4.1% | -0.5% | 19.1% | -6.6% | -13.4% | -10.2%
COc1ccc(NC(=S)Nc2ccc(S(N)(=O)=O)cc2)c(OC)c1 | 56.2µM* | -38.3% | -13.7% | -10.0% | -10.0% | ?
CN1CCN(Cc2oc(CO)cc(=O)c2O)CC1 | ? | ? | -3.4% | 0.8% | 56.2µM* | -3.7%
CCCc1cc(CNC(=O)c2ccc(NC3CCOC(C)(C)C3)nc2)on1 (centres undefined) | . | . | . | . | . | 30.7%
COc1ccc(N2CCN(C(=O)C3(S(=O)(=O)c4ccc(C)cc4)CC3)CC2)cc1 | 70.8µM* | -23.4% | 15.6% | -8.6% | -17.5% | -7.0%
CC(C)CC(=O)N1CCC(N2C(=O)C3(CCCC3)C2c2ccccc2)CC1 (centres undefined) | . | . | . | . | . | 33.5%
COC(=O)c1ccc2nc3c(cc2c1)[C@@H]1CCN2C(=O)CCC[C@H](C3)[C@H]12 | . | . | . | 34.4% | 0.7% | -1.1%
Cc1csc(NC(=O)c2ccccc2)n1 | 15.0%[0.501 µM] | -2.9% | 1.3% | 8.0% | -16.2% | -4.4%
CN(C)CCCOC(=O)c1ccc(Br)cc1 | 44.7µM* | 9.9% | 2.9% | 42.9% | 8.0% | 11.6%
Cc1nc2ccc3[nH]c(C)c(C)c3c2s1 | . | . | . | . | . | 4.2%
CCN(CC)c1ccc(/C=N/Nc2nc(C)cc(C)n2)cc1 | ? | ? | 16.7% | -9.7% | ? | 159.1%
CC(=O)Nc1cccc(/C(C)=N/NC(N)=S)c1 | 31.6µM* | -13.1% | 35.5µM* | -6.5% | -2.6% | -7.6%
Cc1ccc(C2CC2C(=O)NNC(=S)Nc2ccc(Cl)cc2)cc1 (centres undefined) | 25.1µM* | -7.8% | -4.8% | -17.7% | -28.4% | 44.7µM*
O=C(CCCCn1cnc2c(=S)nc[nH]c21)Nc1ccc(C(=O)O)cc1 | . | . | . | 70.8µM* | 1.41µM* | -20.8%
Cc1c(C(=O)OCCOC(C)C)[nH]c2c1C(=O)CC(c1ccco1)C2 (centres undefined) | 44.7µM* | 50.1µM* | ? | -16.1% | ? | .
COc1cc(S(=O)(=O)NCc2ccc(F)cc2)ccc1-n1cnnn1 | 3.3% | -1.3% | 13.8% | 5.5% | -8.8% | -1.3%
SMILES | G9a block | BAZ2B block | Sfp inh | HP1b chromo inh | JMJD2A Tudor | 12-LOX inh
COc1ccc2c(C)c(CCC(=O)Nc3ccc(OC)c(OC)c3)c(=O)oc2c1 | . | . | . | . | . | 0.0%
O=C(c1cccc(N2C(=O)C3CC=CCC3C2=O)c1)N1CCCCCC1 (centres undefined) | 9.0%[59 µM] | 1.0% | -4.8% | 12.2% | -25.0% | -15.7%
COCCc1noc(-c2ccccc2OC2CN(C(=O)CC3CCCC3)C2)n1 | . | . | . | . | . | -8.0%
CC(Sc1cc(F)ccc1F)C(N)=O (centres undefined) | . | . | . | . | . | -19.2%
CC(C)c1onc(C(=O)NCCc2ccccc2)c1[N+](=O)[O-] | 50.1µM* | 4.4% | -4.1% | 21.2% | -16.0% | -6.2%
COc1cc(/C=C2/SC(=S)N(Cc3ccccc3)C2=O)cc(Cl)c1O | 44.7µM* | 12.6µM* | -3.4% | ? | 25.1µM* | ?
CCn1c(SCC(=O)Nc2cccc(C(C)=O)c2)nnc1-c1cc2ccccc2o1 | . | . | . | . | . | 10.4%
COc1ccc(N2CCN(C(=O)CNC(=O)c3ccc4ccccc4c3)CC2)cc1 | -6.7%[2.33 µM] | -3.9% | . | 46.8% | -8.4% | 358.5%
N#Cc1ccccc1CNc1ccc(F)c(F)c1F | . | . | . | . | . | -18.9%
Cc1ccc(NC(=O)Cn2cc(S(=O)(=O)Cc3cccc(Cl)c3)c3ccccc32)cc1C | 4.2%[59 µM] | 0.1% | . | 32.6% | 9.6% | ?
Cc1cc2c(cc1C)N[C@]1(C[C@H]3CCCC(=O)N4CC[C@@H](C1)[C@@H]34)C(=NC(C)(C)CC(C)(C)C)N2 | . | . | . | ? | 22.4µM* | -5.0%
CCOC(=O)c1c(NC(=O)c2cc(-c3cccc(Cl)c3)on2)sc(C(C)=O)c1C | 14.1µM* | 1.0% | . | 70.8µM* | -11.9% | ?
O=P(c1ccccc1)(c1ccccc1)C(c1ccccn1)P(=O)(c1ccccc1)c1ccccc1 | -33.0% | -2.8% | 13.5% | 10.9% | -10.4% | 86.0%
CC(Nc1ccc([N+](=O)[O-])cn1)c1nc2ccccc2n1C(F)F (centres undefined) | . | . | . | . | . | 6.5%
O=C(c1ccco1)N1CCN(Cc2nnnn2CC2CCCO2)CC1 (centres undefined) | ? | -30.3% | -5.7% | 40.1% | 28.2µM* | -29.8%
COc1cccc(CNC(=O)C(C)n2nc(-c3ccccc3)c3ccccc32)c1OC (centres undefined) | . | . | . | . | . | -5.0%
CN(C)c1ccc(NC(=O)c2cccc(C(=O)Nc3ccc(N(C)C)cc3)n2)cc1 | 3.16µM* | 7.94µM* | -23.9% | 39.8µM* | 15.8µM* | -7.1%
O=C(Nc1ccc(N2CCOCC2)c2nonc12)C1CCCC1 | ? | ? | ? | ? | -16.0%[11.4 µM] | -11.5%

Compound activity (PubChem BioAssay)
